Experimental data reported in ChEMBL document CHEMBL1961873, “Compounds: GSK PKIS; Assays: Nanosyn kinase panel” (2012).

How the values were obtained:
[1] = target: T1, Inhibitor of nuclear factor kappa-B kinase subunit epsilon (Homo sapiens) (UniProt Q14164); settings: at 1 µM;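 note: reported values are averaged percent inhibition figures against human IKKε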
T1 sequence (whole entry): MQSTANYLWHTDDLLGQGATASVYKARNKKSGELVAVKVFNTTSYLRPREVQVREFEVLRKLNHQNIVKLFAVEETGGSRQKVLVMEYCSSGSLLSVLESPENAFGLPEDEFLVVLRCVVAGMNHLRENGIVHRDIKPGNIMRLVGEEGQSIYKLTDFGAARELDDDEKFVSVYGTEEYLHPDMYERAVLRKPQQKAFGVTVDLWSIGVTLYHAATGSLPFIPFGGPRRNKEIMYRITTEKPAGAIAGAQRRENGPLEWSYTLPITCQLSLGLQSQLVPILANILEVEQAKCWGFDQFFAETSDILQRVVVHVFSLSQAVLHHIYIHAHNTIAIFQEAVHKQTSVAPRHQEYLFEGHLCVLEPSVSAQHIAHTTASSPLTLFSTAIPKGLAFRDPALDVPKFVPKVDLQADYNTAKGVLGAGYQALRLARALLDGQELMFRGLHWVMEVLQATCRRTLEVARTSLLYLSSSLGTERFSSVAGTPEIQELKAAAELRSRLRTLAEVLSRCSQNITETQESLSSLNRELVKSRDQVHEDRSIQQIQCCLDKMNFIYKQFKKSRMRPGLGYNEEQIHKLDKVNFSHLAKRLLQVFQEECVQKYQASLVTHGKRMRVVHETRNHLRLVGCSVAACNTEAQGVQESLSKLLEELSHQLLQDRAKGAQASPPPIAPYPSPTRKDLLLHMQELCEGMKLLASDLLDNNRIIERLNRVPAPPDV

[2] = target: T2, Serine/threonine-protein kinase Nek1 (Homo sapiens) (UniProt Q96PY6); settings: at 0.1 µM
T2 sequence (whole entry): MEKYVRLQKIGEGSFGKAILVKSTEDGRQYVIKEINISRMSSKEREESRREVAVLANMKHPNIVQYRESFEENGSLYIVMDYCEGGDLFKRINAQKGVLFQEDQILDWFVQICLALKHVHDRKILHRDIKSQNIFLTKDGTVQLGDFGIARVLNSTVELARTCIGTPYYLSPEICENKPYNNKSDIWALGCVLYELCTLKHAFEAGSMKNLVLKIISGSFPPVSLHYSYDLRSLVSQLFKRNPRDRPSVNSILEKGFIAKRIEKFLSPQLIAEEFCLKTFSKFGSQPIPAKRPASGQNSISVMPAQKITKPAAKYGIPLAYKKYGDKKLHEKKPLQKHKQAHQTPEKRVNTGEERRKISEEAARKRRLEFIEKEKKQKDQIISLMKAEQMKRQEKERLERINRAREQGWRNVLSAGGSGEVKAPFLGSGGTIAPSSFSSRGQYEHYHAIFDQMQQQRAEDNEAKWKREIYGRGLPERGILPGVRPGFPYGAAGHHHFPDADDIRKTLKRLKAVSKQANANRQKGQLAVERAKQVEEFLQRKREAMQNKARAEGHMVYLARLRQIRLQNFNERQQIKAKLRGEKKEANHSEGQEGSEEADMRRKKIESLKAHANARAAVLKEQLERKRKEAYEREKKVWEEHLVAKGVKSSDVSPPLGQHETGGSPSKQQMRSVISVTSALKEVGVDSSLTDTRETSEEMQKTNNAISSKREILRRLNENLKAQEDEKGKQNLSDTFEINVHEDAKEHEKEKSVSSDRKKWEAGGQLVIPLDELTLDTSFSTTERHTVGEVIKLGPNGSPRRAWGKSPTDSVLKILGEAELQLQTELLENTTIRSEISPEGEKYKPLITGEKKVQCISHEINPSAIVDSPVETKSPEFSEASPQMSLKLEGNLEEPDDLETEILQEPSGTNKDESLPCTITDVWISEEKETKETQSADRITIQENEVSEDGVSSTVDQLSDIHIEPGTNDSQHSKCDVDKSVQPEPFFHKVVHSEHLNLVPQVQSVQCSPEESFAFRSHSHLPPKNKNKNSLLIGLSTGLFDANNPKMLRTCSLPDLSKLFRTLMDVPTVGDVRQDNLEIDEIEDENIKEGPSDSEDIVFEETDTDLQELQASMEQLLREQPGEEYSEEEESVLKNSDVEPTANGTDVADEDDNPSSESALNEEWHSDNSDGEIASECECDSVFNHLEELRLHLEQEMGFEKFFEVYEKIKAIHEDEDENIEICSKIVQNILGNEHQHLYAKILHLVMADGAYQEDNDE

[3] = target: T2, Serine/threonine-protein kinase Nek1 (Homo sapiens); settings: at 1 µM
[4] = target: T3, Serine/threonine-protein kinase Nek2 (Homo sapiens) (UniProt P51955); settings: at 0.1 µM
T3 sequence (whole entry): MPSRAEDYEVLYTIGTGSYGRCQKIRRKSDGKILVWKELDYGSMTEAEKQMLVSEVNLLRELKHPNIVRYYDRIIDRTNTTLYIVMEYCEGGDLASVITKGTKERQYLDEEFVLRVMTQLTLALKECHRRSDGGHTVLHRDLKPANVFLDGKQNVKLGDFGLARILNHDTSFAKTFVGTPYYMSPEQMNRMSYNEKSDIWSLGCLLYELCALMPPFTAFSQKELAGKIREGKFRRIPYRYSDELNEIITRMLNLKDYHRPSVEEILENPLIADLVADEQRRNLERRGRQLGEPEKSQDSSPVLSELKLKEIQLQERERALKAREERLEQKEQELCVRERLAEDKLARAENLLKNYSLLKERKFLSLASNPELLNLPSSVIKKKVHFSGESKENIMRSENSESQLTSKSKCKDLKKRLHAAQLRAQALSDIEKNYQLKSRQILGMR

[5] = target: T3, Serine/threonine-protein kinase Nek2 (Homo sapiens); settings: at 1 µM
[6] = target: Serine/threonine-protein kinase Nek6 (Homo sapiens) (UniProt Q9HC98); settings: at 0.1 µM
Chain of Serine/threonine-protein kinase Nek6 (Homo sapiens) (Q9HC98 whole entry): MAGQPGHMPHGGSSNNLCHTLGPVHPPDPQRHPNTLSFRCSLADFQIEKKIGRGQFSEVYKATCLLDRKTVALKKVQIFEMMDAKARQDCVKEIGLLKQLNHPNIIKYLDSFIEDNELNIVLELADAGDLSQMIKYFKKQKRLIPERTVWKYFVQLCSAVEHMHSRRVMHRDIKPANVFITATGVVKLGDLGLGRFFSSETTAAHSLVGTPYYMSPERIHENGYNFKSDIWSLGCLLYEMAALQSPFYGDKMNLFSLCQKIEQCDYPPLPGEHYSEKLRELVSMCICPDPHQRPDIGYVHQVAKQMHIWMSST

[7] = target: Serine/threonine-protein kinase Nek6 (Homo sapiens) (UniProt Q9HC98); settings: at 1 µM
[8] = target: Serine/threonine-protein kinase Nek7 (Homo sapiens) (UniProt Q8TDX7); settings: at 0.1 µM
Chain of Serine/threonine-protein kinase Nek7 (Homo sapiens) (Q8TDX7 whole entry, looked up): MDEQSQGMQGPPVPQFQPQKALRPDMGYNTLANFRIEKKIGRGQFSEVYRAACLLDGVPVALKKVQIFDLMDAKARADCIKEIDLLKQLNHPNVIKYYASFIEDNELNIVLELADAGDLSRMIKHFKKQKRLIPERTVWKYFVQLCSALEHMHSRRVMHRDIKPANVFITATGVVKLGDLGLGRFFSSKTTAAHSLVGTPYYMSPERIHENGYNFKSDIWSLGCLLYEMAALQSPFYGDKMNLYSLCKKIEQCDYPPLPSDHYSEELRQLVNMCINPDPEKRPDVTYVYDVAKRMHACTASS

[9] = target: Serine/threonine-protein kinase Nek7 (Homo sapiens) (UniProt Q8TDX7); settings: at 1 µM
[10] = target: T4, Serine/threonine-protein kinase Nek9 (Homo sapiens) (UniProt Q8TD19); settings: at 0.1 µM
T4 sequence (whole entry): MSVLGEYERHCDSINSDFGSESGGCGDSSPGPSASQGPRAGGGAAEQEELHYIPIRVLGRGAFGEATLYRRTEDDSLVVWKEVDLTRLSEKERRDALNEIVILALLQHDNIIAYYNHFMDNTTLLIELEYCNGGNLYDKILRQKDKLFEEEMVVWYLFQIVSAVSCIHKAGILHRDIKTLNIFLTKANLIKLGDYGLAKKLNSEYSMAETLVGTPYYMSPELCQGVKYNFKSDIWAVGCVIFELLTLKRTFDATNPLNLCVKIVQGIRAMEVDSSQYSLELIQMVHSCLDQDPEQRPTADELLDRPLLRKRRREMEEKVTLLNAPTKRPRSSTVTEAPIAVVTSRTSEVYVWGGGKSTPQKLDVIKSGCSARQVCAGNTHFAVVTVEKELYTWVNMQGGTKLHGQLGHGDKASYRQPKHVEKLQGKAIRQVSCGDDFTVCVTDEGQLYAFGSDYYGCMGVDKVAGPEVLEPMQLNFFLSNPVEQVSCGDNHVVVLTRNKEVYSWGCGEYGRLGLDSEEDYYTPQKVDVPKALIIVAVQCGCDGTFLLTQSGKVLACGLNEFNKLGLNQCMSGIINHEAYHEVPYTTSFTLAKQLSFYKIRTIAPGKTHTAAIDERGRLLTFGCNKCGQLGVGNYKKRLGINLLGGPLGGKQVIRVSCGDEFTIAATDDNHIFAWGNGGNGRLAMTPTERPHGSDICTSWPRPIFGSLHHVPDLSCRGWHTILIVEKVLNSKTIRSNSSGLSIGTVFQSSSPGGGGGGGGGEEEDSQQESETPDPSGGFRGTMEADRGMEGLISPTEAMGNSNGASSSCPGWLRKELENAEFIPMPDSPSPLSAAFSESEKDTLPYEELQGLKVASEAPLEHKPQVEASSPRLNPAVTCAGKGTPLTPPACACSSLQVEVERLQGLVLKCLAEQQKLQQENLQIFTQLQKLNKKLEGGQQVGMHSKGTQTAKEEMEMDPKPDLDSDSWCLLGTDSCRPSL

[11] = target: T4, Serine/threonine-protein kinase Nek9 (Homo sapiens); settings: at 1 µM
[12] = target: Serine/threonine-protein kinase PLK1 (Homo sapiens) (UniProt P53350); settings: at 0.1 µM
Chain of Serine/threonine-protein kinase PLK1 (Homo sapiens) (P53350 whole entry): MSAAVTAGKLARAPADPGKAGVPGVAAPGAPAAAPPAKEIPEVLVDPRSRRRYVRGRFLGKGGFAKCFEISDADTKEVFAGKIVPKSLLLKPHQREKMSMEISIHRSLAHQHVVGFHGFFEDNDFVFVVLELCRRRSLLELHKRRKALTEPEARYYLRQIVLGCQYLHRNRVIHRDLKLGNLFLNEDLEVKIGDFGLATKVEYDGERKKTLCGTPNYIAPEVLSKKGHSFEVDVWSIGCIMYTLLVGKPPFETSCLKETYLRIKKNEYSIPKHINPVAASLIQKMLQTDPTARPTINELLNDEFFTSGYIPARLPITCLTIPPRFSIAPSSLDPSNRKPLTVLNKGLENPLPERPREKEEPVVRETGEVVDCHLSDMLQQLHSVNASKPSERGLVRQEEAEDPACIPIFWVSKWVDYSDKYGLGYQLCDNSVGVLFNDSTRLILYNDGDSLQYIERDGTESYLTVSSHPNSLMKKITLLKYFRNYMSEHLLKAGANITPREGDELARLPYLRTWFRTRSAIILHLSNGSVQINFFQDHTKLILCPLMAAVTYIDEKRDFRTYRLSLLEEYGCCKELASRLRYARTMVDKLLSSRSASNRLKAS

[13] = target: Serine/threonine-protein kinase PLK1 (Homo sapiens) (UniProt P53350); settings: at 1 µM
[14] = target: T5, Dual specificity protein kinase TTK (Homo sapiens) (UniProt P33981); settings: at 0.1 µM
T5 sequence (whole entry): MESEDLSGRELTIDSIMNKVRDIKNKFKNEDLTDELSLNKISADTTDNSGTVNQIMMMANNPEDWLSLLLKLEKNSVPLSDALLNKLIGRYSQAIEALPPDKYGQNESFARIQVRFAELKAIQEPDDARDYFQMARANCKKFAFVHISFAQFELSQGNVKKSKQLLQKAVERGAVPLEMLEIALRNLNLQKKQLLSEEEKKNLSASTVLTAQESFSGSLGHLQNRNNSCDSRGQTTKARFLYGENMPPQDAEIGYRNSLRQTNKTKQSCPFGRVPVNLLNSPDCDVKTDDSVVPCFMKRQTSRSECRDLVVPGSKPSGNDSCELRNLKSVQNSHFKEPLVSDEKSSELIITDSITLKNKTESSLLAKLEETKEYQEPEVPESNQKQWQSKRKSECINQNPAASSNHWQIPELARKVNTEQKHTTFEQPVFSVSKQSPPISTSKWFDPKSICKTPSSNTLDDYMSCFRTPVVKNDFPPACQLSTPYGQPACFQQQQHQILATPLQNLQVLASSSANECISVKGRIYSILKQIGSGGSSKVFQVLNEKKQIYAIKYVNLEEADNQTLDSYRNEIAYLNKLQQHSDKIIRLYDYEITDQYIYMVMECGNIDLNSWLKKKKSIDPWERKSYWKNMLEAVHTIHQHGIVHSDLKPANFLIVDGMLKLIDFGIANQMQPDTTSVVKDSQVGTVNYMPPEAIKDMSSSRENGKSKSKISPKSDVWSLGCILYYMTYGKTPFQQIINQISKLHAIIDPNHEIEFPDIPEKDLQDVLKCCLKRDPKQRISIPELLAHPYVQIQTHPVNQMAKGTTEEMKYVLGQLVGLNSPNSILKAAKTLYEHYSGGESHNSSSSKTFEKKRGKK

[15] = test system: T6, Receptor-type tyrosine-protein kinase FLT3 (Homo sapiens), P36888 [D835Y]; settings: at 1 µM
T6 sequence (whole entry): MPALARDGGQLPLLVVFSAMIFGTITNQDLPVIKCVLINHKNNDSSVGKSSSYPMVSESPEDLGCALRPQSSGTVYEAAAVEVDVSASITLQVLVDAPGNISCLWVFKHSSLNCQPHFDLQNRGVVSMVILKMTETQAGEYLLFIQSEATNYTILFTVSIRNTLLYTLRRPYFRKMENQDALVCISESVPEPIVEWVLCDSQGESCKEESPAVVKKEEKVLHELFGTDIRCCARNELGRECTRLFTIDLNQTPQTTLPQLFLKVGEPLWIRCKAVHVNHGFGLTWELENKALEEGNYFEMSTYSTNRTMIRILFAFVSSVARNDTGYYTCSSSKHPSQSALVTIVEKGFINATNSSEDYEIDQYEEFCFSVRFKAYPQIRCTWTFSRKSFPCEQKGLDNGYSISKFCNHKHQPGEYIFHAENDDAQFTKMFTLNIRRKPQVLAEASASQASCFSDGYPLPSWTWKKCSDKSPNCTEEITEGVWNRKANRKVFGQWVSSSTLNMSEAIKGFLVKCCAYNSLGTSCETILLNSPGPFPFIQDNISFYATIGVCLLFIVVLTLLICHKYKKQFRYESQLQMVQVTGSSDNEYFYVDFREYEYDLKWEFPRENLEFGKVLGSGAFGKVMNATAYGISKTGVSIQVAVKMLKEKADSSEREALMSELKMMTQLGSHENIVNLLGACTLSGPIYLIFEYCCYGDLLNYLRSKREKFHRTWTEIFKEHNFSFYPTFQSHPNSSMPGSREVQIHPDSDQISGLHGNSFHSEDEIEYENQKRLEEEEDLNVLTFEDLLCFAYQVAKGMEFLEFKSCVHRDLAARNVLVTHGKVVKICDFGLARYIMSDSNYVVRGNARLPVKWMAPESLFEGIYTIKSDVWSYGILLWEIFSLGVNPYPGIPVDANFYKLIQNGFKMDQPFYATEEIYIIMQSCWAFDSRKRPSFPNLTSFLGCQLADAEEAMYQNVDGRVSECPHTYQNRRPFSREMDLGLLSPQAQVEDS

[16] = target: Vascular endothelial growth factor receptor 3 (Homo sapiens) (UniProt P35916); settings: at 0.1 µM
Chain of Vascular endothelial growth factor receptor 3 (Homo sapiens) (P35916 whole entry): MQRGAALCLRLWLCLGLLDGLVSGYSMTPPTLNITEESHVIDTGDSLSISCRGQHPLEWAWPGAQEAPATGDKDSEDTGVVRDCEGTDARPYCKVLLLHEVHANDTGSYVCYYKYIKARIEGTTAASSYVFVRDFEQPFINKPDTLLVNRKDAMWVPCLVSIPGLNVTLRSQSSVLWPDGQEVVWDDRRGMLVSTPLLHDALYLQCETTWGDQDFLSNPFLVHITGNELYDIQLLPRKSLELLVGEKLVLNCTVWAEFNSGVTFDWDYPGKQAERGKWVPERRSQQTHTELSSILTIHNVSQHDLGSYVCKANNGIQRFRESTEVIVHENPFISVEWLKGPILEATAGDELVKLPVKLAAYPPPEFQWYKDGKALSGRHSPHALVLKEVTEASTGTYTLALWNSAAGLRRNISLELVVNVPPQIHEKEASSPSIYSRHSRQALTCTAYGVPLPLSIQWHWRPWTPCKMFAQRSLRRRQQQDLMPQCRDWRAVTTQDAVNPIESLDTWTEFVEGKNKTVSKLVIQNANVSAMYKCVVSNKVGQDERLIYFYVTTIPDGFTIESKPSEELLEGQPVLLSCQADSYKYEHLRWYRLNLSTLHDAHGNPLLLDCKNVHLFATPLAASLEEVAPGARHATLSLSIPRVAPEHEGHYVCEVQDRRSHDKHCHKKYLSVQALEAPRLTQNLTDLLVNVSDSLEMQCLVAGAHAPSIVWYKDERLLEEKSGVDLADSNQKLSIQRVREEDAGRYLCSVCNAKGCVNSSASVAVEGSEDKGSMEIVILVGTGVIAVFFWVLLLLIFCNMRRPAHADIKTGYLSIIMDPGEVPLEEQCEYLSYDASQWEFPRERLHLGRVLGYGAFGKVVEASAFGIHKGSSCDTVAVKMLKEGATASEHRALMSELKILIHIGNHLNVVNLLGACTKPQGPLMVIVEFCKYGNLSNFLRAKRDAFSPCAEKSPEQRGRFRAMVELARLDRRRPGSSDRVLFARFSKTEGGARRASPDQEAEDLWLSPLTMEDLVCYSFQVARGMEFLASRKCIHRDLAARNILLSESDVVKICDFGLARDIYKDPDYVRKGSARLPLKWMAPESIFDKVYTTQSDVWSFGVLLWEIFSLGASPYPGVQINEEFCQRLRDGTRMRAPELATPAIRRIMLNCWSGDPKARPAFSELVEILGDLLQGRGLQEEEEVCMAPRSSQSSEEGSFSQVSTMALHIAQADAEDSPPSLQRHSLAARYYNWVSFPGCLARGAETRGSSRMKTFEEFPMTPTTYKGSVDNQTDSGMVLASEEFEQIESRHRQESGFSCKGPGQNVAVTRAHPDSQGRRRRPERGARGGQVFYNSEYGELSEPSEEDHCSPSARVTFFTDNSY

[17] = target: Vascular endothelial growth factor receptor 3 (Homo sapiens) (UniProt P35916); settings: at 1 µM
[18] = target: Macrophage colony-stimulating factor 1 receptor (Homo sapiens) (UniProt P07333); settings: at 0.1 µM
Chain of Macrophage colony-stimulating factor 1 receptor (Homo sapiens) (P07333 whole entry): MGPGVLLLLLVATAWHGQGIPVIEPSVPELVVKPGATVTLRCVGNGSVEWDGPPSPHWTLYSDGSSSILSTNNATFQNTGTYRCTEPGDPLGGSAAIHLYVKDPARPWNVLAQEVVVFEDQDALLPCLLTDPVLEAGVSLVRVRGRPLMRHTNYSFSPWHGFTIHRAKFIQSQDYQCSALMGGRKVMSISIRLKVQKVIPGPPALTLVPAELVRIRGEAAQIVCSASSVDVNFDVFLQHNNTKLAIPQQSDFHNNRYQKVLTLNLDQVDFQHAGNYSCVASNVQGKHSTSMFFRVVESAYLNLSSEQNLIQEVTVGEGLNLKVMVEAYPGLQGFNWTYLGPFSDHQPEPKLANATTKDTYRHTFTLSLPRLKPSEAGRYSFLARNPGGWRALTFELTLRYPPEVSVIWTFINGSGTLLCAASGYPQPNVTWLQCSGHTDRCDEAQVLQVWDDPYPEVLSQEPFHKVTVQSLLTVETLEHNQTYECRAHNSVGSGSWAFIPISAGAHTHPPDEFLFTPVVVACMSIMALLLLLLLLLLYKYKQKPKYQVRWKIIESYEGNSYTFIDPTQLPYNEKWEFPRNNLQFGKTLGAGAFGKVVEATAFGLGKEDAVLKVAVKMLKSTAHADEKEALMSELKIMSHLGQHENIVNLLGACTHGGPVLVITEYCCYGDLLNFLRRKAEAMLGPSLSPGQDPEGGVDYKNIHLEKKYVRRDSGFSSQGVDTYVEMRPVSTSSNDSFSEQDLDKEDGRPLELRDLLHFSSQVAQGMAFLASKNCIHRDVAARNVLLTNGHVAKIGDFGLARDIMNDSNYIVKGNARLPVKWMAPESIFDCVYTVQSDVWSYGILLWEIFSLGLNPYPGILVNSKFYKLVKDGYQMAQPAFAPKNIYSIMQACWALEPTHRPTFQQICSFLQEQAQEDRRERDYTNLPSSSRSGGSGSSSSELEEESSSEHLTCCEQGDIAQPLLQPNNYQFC

[19] = target: Macrophage colony-stimulating factor 1 receptor (Homo sapiens) (UniProt P07333); settings: at 1 µM
[20] = target: Tyrosine-protein kinase Fyn (Homo sapiens) (UniProt P06241); settings: at 0.1 µM
Chain of Tyrosine-protein kinase Fyn (Homo sapiens) (P06241 2-537 limits assumed): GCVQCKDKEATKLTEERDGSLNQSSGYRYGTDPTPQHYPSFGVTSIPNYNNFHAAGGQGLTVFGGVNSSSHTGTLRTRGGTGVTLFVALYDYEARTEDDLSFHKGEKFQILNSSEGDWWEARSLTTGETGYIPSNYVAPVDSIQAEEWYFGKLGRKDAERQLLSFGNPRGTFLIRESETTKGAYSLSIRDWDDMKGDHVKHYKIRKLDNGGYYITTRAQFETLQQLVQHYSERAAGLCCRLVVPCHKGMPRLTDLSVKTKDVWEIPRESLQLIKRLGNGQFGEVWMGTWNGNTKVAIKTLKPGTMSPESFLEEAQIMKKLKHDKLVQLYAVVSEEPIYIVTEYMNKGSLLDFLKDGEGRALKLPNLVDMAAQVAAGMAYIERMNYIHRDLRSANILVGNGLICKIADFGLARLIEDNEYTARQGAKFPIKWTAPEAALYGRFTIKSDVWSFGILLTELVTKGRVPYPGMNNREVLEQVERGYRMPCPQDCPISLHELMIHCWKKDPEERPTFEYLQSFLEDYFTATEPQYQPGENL

Compound | inhibition [1] | inhibition [2] | inhibition [3] | inhibition [4] | inhibition [5] | inhibition [6] | inhibition [7] | inhibition [8] | inhibition [9] | inhibition [10] | inhibition [11] | inhibition [12] | inhibition [13] | inhibition [14] | inhibition [15] | inhibition [16] | inhibition [17] | inhibition [18] | inhibition [19] | inhibition [20]
Fc1cccc(COc2ccc(Nc3ncnc4sc(-c5ccco5)cc34)cc2Cl)c1 | 4.97% | 1.98% | 3.24% | 3.69% | 5.99% | 1.71% | 2.07% | 2.72% | 4.26% | 10.3% | 8.43% | 6.82% | 4.61% | 6.94% | 0.69% | 1.58% | 3.49% | 0.84% | 8.62% | 0.36%
CN1CCC(n2cnc(-c3ccc(F)cc3)c2-c2ccnc(N)n2)CC1 | 7.06% | -0.73% | 0.96% | 2.43% | 2.64% | 2.5% | 2.17% | 3.21% | 3.4% | 7.9% | 11.4% | 2.4% | 0.91% | 5.14% | 1.95% | 1.56% | 2.31% | 2.19% | 6.29% | 0.4%
